HP1b chromo inh = blocks HP1-beta chromodomain binding to methylated histone tails; 390,000 compounds, 0.56% hits; Potency, µM (titrated, usually from 114 µM), actives largely listed as inhibitors; AlphaScreen HP1-beta / biotin-H3K9me3 peptide binding; P83916; also: nearly all actives have a fitted effect of over 70% in size
Target sequence (P83916 whole entry, looked up): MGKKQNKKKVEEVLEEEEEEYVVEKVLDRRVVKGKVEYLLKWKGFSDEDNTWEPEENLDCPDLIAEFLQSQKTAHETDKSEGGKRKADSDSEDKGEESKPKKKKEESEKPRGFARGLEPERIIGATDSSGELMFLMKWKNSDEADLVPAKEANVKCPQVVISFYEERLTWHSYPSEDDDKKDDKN
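Compound inhibition of the preformed complex between 50 nM HP1-beta and 50 nM biotinylated H3K9me3 peptide was read by AlphaScreen. Buffer was PBS pH 7.4 with 0.01% Tween-20. Incubations ran 30 min at room temperature, with 10 ug/mL donor/acceptor beads.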
JMJD2A Tudor = JMJD2A Tudor domain (human) inhibition; AlphaScreen JMJD2A-Tudor / H3K4me3 peptide binding; Potency, µM (top dose mostly 114 µM), actives largely listed as inhibitors; 390,000 compounds, 4.4% hits; also: nearly all actives have a fitted effect of over 50% in size
Six1-Eya2 blk = Six1/Eya2 interaction inhibition | Q15475+O00167 | 360,000 compounds, 0.56% hits | AlphaScreen GST-Six1/His-Eya2 binding, biochemical; hits give low values | activity change, % (test concentration not listed); in the data active = activity change below about -65%; inconclusive = mostly about -30% to -63%
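Six1/Eya2 binding was read as AlphaScreen signal after compounds were pinned into GST-Six1 plus His-tagged Eya2 (5X stock 250/500 nM) in pH 8.0 Tris/NaCl/TCEP buffer, beads added, then incubated 1 h, 37 C, dark.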
BAZ2B block = blocks human BAZ2B | AID 504333 | Potency, µM (doses to about 114 µM), actives largely listed as inhibitors | AlphaScreen BAZ2B-H3K14Ac peptide displacement | 360,000 compounds, 4.4% hits | Q9UIF8; also: nearly all actives have a fitted effect of over 60% in size
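BAZ2B (50 nM) with biotin-H3(5-23)K14Ac peptide (50 nM) in PBS pH 7.4, 0.01% Tween-20, preformed 30 min, then compound 30 min at room temperature; top concentration 110uM. AlphaScreen streptavidin donor/nickel chelate acceptor beads (10 ug/mL final), 20 min dark, signal read.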
CtBP-E1A inh = blocks the CtBP interaction with E1A; 340,000 compounds, 0.49% hits; activity change, % (concentration not given with the values); AID 651724; AlphaScreen GST-E1A/His-CtBP binding, 1536-well; hits give low values; in the data active = activity change below about -65%; inconclusive = mostly about -30% to -63%
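Protein mix (5X: 125 nM each GST-E1A, His-CtBP) was incubated with pinned compound 2 h at 37 deg C in dark, in 50 mM Tris pH 8.0 buffer with 300 mM NaCl. Glutathione donor and nickel acceptor beads followed; AlphaScreen signal read after 1 h.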
G9a inh = blocks human histone lysine methyltransferase G9a | Q96KQ7 | Potency, µM (highest dose often 102 µM), usual class: inhibitors | 350,000 compounds, 8.8% hits | G9a H3K9 monomethylation, AlphaScreen, 2 h; also: nearly all actives have a fitted effect of over 75% in size
Target sequence (Q96KQ7 913-1193 limits assumed): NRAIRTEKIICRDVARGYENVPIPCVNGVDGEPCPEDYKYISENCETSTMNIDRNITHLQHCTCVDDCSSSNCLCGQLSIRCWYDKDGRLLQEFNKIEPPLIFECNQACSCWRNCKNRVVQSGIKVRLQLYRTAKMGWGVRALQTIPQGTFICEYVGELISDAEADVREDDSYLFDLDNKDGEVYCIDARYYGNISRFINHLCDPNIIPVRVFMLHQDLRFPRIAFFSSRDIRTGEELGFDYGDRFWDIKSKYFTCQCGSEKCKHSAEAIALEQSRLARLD
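Readings reflect AlphaScreen signal from monomethyl-H3K9 antibody detection. HMT at 20 nM; substrate b-H3K9 500 nM; cofactor SAM 20 uM; 2 h RT reaction; compounds tested as titrations in qHTS with 15 min preincubation.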
A number is an active result; n = inactive; u = inconclusive; x = no result given; [ ] = dose if it differs, or a comment. Only some compounds are listed: those with a hit (about 10% of all), similar ones and a draw of the others. Unless noted, calls follow the shape of the dose curve; as a rule, active = well fitted inhibition curve with a large enough effect; inconclusive = small, poorly fitted or top-dose-only effect; inactive = no such curve, though single readings can be large or run the other way.

SMILES | HP1b chromo inh | JMJD2A Tudor | Six1-Eya2 blk | BAZ2B block | CtBP-E1A inh | G9a inh
CCCCC/C(C=O)=C/c1ccccc1 | x | x | x | x | x | n
COC(=O)Nc1ccc(S(=O)(=O)N2CCC(C(=O)N3CCC(C)CC3)CC2)cc1 | n | 11µM | n | n | n | n
O=C(Nc1ccc2c(c1)OCCO2)C1CCN(S(=O)(=O)c2ccc3c(c2)OCCO3)CC1 | n | n | n | n | n | n
O=C(COC(=O)CSc1ccc(Cl)cc1)Nc1ccc2[nH]c(=O)[nH]c2c1 | n | n | n | x | n | x
CC(C)CNC(=O)C1CCN(CC2CCCCC2)CC1 | n | 79µM | n | n | n | x
O=C(Oc1cccccc1=O)c1ccccc1 | n | n | n | u | x | 25.1µM
Cn1c(=O)c2[nH]c(SCC(=O)c3ccc(F)cc3)nc2n(C)c1=O | n | n | n | n | n | u
CCOc1ccccc1NS(=O)(=O)c1cnc(N)nc1 | n | n | x | n | x | n
Cc1cc(C(=O)CN2C(=O)NC(Cc3c[nH]c4ccccc34)C2=O)c(C)n1C (stereo not given) | n | u | n | 50.1µM | n | 50.1µM
COCC(C)NCc1cccc2ccccc12 (stereo not given) | n | 32µM | n | n | x | 32µM
CCCc1cc(C(=O)NNC(=S)NC(C)c2ccccc2)cs1 (stereo not given) | n | n | n | n | n | 50µM
Cc1cc(C)cc(NC(=O)CCc2nc3sc4c(c3c(=O)[nH]2)CCCC4)c1 | n | n | n | n | n | n
CC(=O)c1c(C)[nH]c(C(=O)OCc2ccc(Br)cc2)c1C | n | n | n | n | n | n
COc1ccc(NC(=O)c2cccc(N3C(=O)C4C5CCC(C5)C4C3=O)c2)cc1 (stereo not given) | n | n | n | n | n | n
CN1C(=O)/C(=C/c2ccc(-c3ccccc3[N+](=O)[O-])o2)SC1=Nc1ccc(Cl)c(C(=O)O)c1 | n | u | u | 44.7µM | n | 3.16µM
C/C(=N\NS(=O)(=O)c1ccc(Cl)c([N+](=O)[O-])c1)c1cc2ccccc2o1 | n | u | n | u | n | u
Cc1nn(-c2ccccc2)c(N2CCCC2)c1/C=N/Nc1ccc(S(N)(=O)=O)cc1[N+](=O)[O-] | 40µM | 7.1µM | u | 10µM | n | 10µM
Cc1ccc2c(CNC3CCCC3)c(C(=O)O)n(Cc3ccc(F)cc3)c2c1 | n | n | x | n | x | n
O=C(COc1ccc(S(=O)(=O)NC2CCCCC2)cc1)Nc1ccc(C(F)(F)F)cc1 | n | n | x | n | x | n
C#CCOCCOCCOCCNc1nc(N2CCOCC2)nc(N2CCN(C(=O)[C@H](Cc3cc4ccccc4[nH]3)n3cc([C@@H](N)CC(C)C)nn3)CC2)n1 | n | u | n | n | n | u
CCn1ccnc1CN1CCc2c([nH]c3ccccc23)C1C1CCCCC1 (stereo not given) | n | 14µM | n | 35µM | n | 45µM
O=C(Nc1nccs1)C1CC(=O)N(CCc2ccc(F)cc2)C1 (stereo not given) | n | n | n | n | n | u
Cc1ccc(NC(=O)CN2C(=O)S/C(=C\c3ccc(C(=O)O)cc3)C2=O)cc1 | n | u | n | 56µM | x | n
COC(=O)Nc1ccc(S(=O)(=O)N2CCN(c3ccc(F)cc3)CC2)cc1 | n | n | n | n | n | n[12.7 µM]
CCOC(=O)c1c(C)[nH]c(C)c1S(=O)(=O)N1CCCC(C(=O)N2CCN(c3cc(C)ccc3C)CC2)C1 (stereo not given) | n | u | x | 45µM | x | n
SMILES | HP1b chromo inh | JMJD2A Tudor | Six1-Eya2 blk | BAZ2B block | CtBP-E1A inh | G9a inh
N#Cc1c(NC(=O)CCC(=O)O)sc2c1CCCC2 | n | n | n | n | n | n[12.7 µM]
CCOC(=O)c1ccc(OS(=O)(=O)c2ccccc2)c(OC)c1 | n | 89.1µM | n | n | n | n
COc1ccc(-n2c(COc3ccccc3)n[nH]c2=S)cc1 | n | 50µM | n | n | n | n[0.501 µM]
Cc1ccc(OCCCCNC(C)c2ccccc2)c(C)c1 (stereo not given) | n | 20µM | n | u | n | 11µM
Cc1cccc(C)c1NC(=O)CSc1nnc(NC(=O)c2ccccc2C(=O)O)s1 | n | n | n | n | n | 50.1µM
COc1cccc(Oc2ccc(OC)cc2C(=O)O)c1 | n | 25µM | n | n | n | x
O=C(Nc1nnc(SCc2ccccn2)s1)C1CC(=O)N(c2ccc(F)cc2)C1 (stereo not given) | n | n | n | n | n | 28.2µM
COc1ccccc1/C=C/c1nc(S(=O)(=O)c2ccccc2)c(N(C)C)o1 | n | u | n | 71µM | n | 35µM
CC(=O)NC(CC(=O)Nc1ccc(S(=O)(=O)N2CCCC2)cc1)c1ccccc1 (stereo not given) | n | n | n | x | n | 28µM
Cc1ccccc1OCC(=O)NCC(=O)OCC(=O)c1ccc(-c2ccccc2)cc1 | n | n | x | x | x | x
COc1ccc(S(=O)(=O)N(Cc2ccccc2)c2ccccc2C(=O)Nc2ccccc2C(=O)NCc2ccco2)cc1 | n | n | n | n | n | n
O=C1CN(C(=O)COc2ccc(Cl)cc2Cl)C(c2ccc(F)cc2)c2cc(F)ccc2N1 (stereo not given) | n | n | x | n | x | n
CC(=Nc1ccccc1)c1sc2ccccc2c1O | n | 56µM | n | u | n | u
COc1ccc(S(=O)(=O)Oc2ccc(C(=S)N3CCOCC3)cc2OC)cc1 | n | n | n | n | n | x
COc1ccc(/C=C2/SC(=S)N(CCCC(=O)Nc3cccc(O)c3)C2=O)cc1 | u | u | n | u | u | u
CS(=O)(=O)Oc1ccc(Br)c2cccnc12 | n | n | n | n | x | n[0.501 µM]
COc1ccc(OC)c(S(=O)(=O)N/N=C(/C)c2ccc3c(c2)OCO3)c1 | n | n | n | n | n | 32µM
COc1ccc(NS(=O)(=O)c2ccc(NC(=S)NC(=O)c3cccnc3)cc2)nn1 | n | n[11.4 µM] | n | n | x | 28µM
CC(=O)Nc1ccc(NC(=O)c2ccccc2Nc2ccccc2)cc1 | n | n | n | n | n | 50µM
C=CCC(=O)N(CC)CC1CCCN(CCc2cccc(F)c2)C1 (stereo not given) | n | n | n | n | n | x
CCCCn1c(N)c(N(CC)C(=O)C2COc3ccccc3O2)c(=O)[nH]c1=O (stereo not given) | n | n | n | n | n | n
CC(=O)c1ccc(Sc2ccccc2)c([N+](=O)[O-])c1 | u | u | n | u | n | 22.4µM
NC(=S)N/N=C/c1ccc(-c2cc(Cl)cc(Cl)c2)o1 | n | n | n | n | n | 13µM
CN(C(=O)CSc1nnc(NCc2ccccc2)s1)C1CCS(=O)(=O)C1 (stereo not given) | n | n | n | n | n | 50µM
Cc1ccc(NC(=O)c2cc(N3C(=O)C=CC3=O)ccc2N2CCOCC2)cc1 | u | 11µM | n | u | n | 1µM

Source: PubChem (National Center for Advancing Translational Sciences (NCATS))
